Reference: PubChem BioAssay (NCI)
The panel holds about 83,000 compounds, 20% with a hit somewhere; the sample as a whole holds those more often.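 In brief: 96-well plates, 48 h treatment, single concentration, percent growth endpoint.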 Calls of active or inactive are those of the source. How the source made its calls: active means growth percent below 10; inactive means the rest.

Experiments:
Assay in all cases: NCI-60 one-dose screen, 48 h (100 = growth as untreated, 0 = no growth, -100 = all killed)
Conditions in all cases: 10 µM
NCI-H23 lung = system: NCI-H23 lung
NCI-H226 lung = system: NCI-H226 lung
NCI-H460 lung = system: NCI-H460 lung
HOP-92 NSCLC = system: HOP-92 NSCLC
NCI-H522 lung = system: NCI-H522 lung
A549/ATCC NSCLC = system: A549/ATCC NSCLC
786-0 renal = system: 786-0 renal
COLO 205 colon = system: COLO 205 colon
DU-145 prostate = system: DU-145 prostate
K-562 leukemia = system: K-562 leukemia
MALME-3M melanoma = system: MALME-3M melanoma
MDA-MB-231 breast = system: MDA-MB-231 breast
RXF 393 renal = system: RXF 393 renal
SF-268 CNS = system: SF-268 CNS
SF-295 CNS = system: SF-295 CNS
SF-539 CNS = system: SF-539 CNS
UACC-257 melanoma = system: UACC-257 melanoma
M14 melanoma = system: M14 melanoma
HOP-62 NSCLC = system: HOP-62 NSCLC

Measured: growth

C/C(=C/CCC(C)[C@@H]1CC[C@]2(C)C3=C(CC[C@@]12C)[C@@]1(C)CCC(=O)C(C)(C)[C@@H]1CC3)C(=O)O (stereo partly specified)
active: NCI-H23 lung -78.3% | NCI-H226 lung -47.3% | NCI-H460 lung -80.7% | HOP-92 NSCLC -93.3% | NCI-H522 lung -69% | A549/ATCC NSCLC -56.2% | 786-0 renal -92% | COLO 205 colon -91% | DU-145 prostate -92.3% | K-562 leukemia -16.1% | MALME-3M melanoma -88.9% | MDA-MB-231 breast -76.8% | RXF 393 renal -90.2% | SF-268 CNS -92.2% | SF-295 CNS -90.5% | SF-539 CNS -76% | UACC-257 melanoma -57.5% | M14 melanoma -76.8%

CN(C)CCCSc1ccccc1NC1=C(Cl)C(=O)C(Nc2ccccc2SCCCN(C)C)=C(Cl)C1=O
active: NCI-H23 lung -43.4% | NCI-H522 lung -78.2% | K-562 leukemia -18.8% | MALME-3M melanoma -28.8%
inactive: NCI-H226 lung 93.5% | NCI-H460 lung 103% | HOP-92 NSCLC 79% | A549/ATCC NSCLC 101% | 786-0 renal 42.9% | COLO 205 colon 17.9% | DU-145 prostate 87.4% | MDA-MB-231 breast 44.9% | RXF 393 renal 45.8% | SF-268 CNS 43.7% | SF-295 CNS 101% | SF-539 CNS 42.8% | UACC-257 melanoma 85% | M14 melanoma 94.7%

O=c1cn[nH]c2ccc(Br)cc12
inactive: NCI-H23 lung 97.6% | NCI-H226 lung 100% | NCI-H460 lung 108% | HOP-92 NSCLC 123% | NCI-H522 lung 91.3% | A549/ATCC NSCLC 102% | 786-0 renal 99.6% | COLO 205 colon 109% | DU-145 prostate 105% | K-562 leukemia 95.7% | MALME-3M melanoma 114% | MDA-MB-231 breast 116% | RXF 393 renal 95.3% | SF-268 CNS 99.9% | SF-295 CNS 107% | SF-539 CNS 95.6% | UACC-257 melanoma 104% | M14 melanoma 101%

COc1cccc(N=Nc2cccc(OC)c2)c1
inactive: NCI-H23 lung 86.4% | NCI-H226 lung 90.5% | HOP-62 NSCLC 82.6% | HOP-92 NSCLC 84% | NCI-H522 lung 73% | A549/ATCC NSCLC 83.9% | 786-0 renal 91.3% | DU-145 prostate 112% | K-562 leukemia 87.8% | MALME-3M melanoma 101% | MDA-MB-231 breast 84% | RXF 393 renal 91.2% | SF-268 CNS 103% | SF-295 CNS 92.8% | SF-539 CNS 95.4% | UACC-257 melanoma 90.9% | M14 melanoma 90.7%

Cc1ccc(NC(=O)N2CCCCC2)cc1[N+](=O)[O-]
active: NCI-H522 lung -29.1% | UACC-257 melanoma -0.113%
inactive: NCI-H23 lung 91.1% | NCI-H226 lung 94.9% | HOP-62 NSCLC 84.2% | A549/ATCC NSCLC 39.5% | 786-0 renal 102% | COLO 205 colon 99.4% | DU-145 prostate 108% | K-562 leukemia 106% | MDA-MB-231 breast 95.5% | RXF 393 renal 106% | SF-268 CNS 81.1% | SF-539 CNS 92.6% | M14 melanoma 90.8%

COc1ccc(-c2cc(-c3ccc(Cl)cc3)nc(SCCCC(=O)NO)n2)cc1
active: NCI-H23 lung 0.964% | NCI-H226 lung -2.21% | NCI-H460 lung 0.515% | HOP-92 NSCLC 1.25% | NCI-H522 lung -12.1% | A549/ATCC NSCLC 5.47% | 786-0 renal 3.69% | COLO 205 colon 2.04% | DU-145 prostate 9.82% | K-562 leukemia 7.35% | MALME-3M melanoma -11.8% | MDA-MB-231 breast 1.61% | RXF 393 renal -21% | SF-268 CNS 2.08% | SF-295 CNS -19.1% | SF-539 CNS 4.55% | UACC-257 melanoma 3.4% | M14 melanoma -31.1%

C=C(C)[C@@H]1CC[C@]2(COCCC#N)CC[C@]3(C)[C@H](CC[C@@H]4[C@@]5(C)Cc6c([nH]c7ccccc67)C(C)(C)[C@@H]5CC[C@]43C)[C@@H]12
inactive: NCI-H23 lung 90.6% | NCI-H226 lung 94.5% | HOP-62 NSCLC 105% | HOP-92 NSCLC 107% | NCI-H522 lung 87% | A549/ATCC NSCLC 99.8% | 786-0 renal 101% | DU-145 prostate 100% | K-562 leukemia 100% | MALME-3M melanoma 119% | MDA-MB-231 breast 109% | RXF 393 renal 112% | SF-268 CNS 101% | SF-295 CNS 104% | SF-539 CNS 101% | UACC-257 melanoma 116% | M14 melanoma 98.7%

COc1ccc(/C=C2\CCCC3C2=Nc2ccccc2NC3c2ccc(OC)cc2)cc1 (stereo unspecified)
inactive: NCI-H23 lung 78.7% | NCI-H226 lung 94.9% | HOP-62 NSCLC 128% | A549/ATCC NSCLC 88.5% | 786-0 renal 101% | COLO 205 colon 116% | DU-145 prostate 101% | K-562 leukemia 50.9% | MALME-3M melanoma 94.3% | MDA-MB-231 breast 82.4% | RXF 393 renal 99.9% | SF-268 CNS 102% | SF-295 CNS 89.8% | SF-539 CNS 135% | UACC-257 melanoma 81.9% | M14 melanoma 71.1%
active: NCI-H522 lung 6.67%

COC(=O)C1(O)NC(=C(C#N)C#N)C(C#N)=C1C(=O)c1ccc(OC)c(OC)c1 (stereo unspecified)
inactive: NCI-H23 lung 103% | NCI-H226 lung 93.6% | HOP-62 NSCLC 96.1% | HOP-92 NSCLC 90.3% | NCI-H522 lung 90.3% | A549/ATCC NSCLC 91.9% | 786-0 renal 101% | COLO 205 colon 120% | DU-145 prostate 111% | K-562 leukemia 100% | MALME-3M melanoma 103% | MDA-MB-231 breast 119% | RXF 393 renal 100% | SF-268 CNS 98.5% | SF-295 CNS 105% | SF-539 CNS 104% | UACC-257 melanoma 81.7% | M14 melanoma 97.9%
